# Reference: PMC11006913
# Positions count from the first letter of the chain named.
# Tests used:
# Test in all cases: PBM; 200 nM protein, PBS
# Details in all cases: dsDNA, one strand shown
# HOXB4 [1] = molecular target: HOXB4 (Homo sapiens, UniProt P17483 148-234)
# VENTX [2] = molecular target: T1, VENTX (Homo sapiens, UniProt O95231 78-163, R121Q)
# T1 sequence: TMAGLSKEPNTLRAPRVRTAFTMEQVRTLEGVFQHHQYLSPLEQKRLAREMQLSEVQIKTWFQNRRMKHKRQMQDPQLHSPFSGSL
# HOXB9 [3] = molecular target: HOXB9 (Homo sapiens, UniProt P17482 171-250, T197M)
# SIX6 [4] = molecular target: T2, SIX6 (Homo sapiens, UniProt O95475 114-200, L167I)
# T2 sequence: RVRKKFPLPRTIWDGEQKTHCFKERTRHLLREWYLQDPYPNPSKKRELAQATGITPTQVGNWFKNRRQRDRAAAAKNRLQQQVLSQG
# VENTX [5] = molecular target: T3, VENTX (Homo sapiens, UniProt O95231 78-163)
# T3 sequence: T1 sequence with Q44R
# SIX6 [6] = molecular target: T4, SIX6 (Homo sapiens, UniProt O95475 114-200, L143V)
# T4 sequence: T2 sequence with L30V, I54L
# HOXA7 [7] = molecular target: HOXA7 (Homo sapiens, UniProt P31268 116-202)
# ALX4 [8] = molecular target: ALX4 (Homo sapiens, UniProt Q9H161 200-286)
# PAX4 [9] = molecular target: T5, PAX4 (Homo sapiens, UniProt O43316 9-242, R200K)
# T5 sequence: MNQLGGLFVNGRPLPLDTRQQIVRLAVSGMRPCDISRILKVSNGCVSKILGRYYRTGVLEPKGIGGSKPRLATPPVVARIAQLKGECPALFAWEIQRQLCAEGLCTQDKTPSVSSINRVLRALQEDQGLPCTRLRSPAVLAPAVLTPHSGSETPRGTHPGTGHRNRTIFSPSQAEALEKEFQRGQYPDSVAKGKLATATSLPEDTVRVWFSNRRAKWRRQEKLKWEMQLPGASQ
# SIX6 [10] = molecular target: T6, SIX6 (Homo sapiens, UniProt O95475 114-200, H141N)
# T6 sequence: T2 sequence with H28N, I54L
# SIX6 [11] = molecular target: T7, SIX6 (Homo sapiens, UniProt O95475 114-200, T165P)
# T7 sequence: T2 sequence with T52P, I54L
# VENTX [12] = molecular target: T8, VENTX (Homo sapiens, UniProt O95231 78-163, Y115F)
# T8 sequence: T1 sequence with Y38F, Q44R
# PAX4 [13] = molecular target: T9, PAX4 (Homo sapiens, UniProt O43316 9-242)
# T9 sequence: T5 sequence with K192R
# SIX6 [14] = molecular target: T10, SIX6 (Homo sapiens, UniProt O95475 114-200, L167M)
# T10 sequence: T2 sequence with I54M
# SIX6 [15] = molecular target: T11, SIX6 (Homo sapiens, UniProt O95475 114-200, L143M)
# T11 sequence: T2 sequence with L30M, I54L
# SIX6 [16] = molecular target: T12, SIX6 (Homo sapiens, UniProt O95475 114-200, L143I)
# T12 sequence: T2 sequence with L30I, I54L
# ALX4 [17] = molecular target: ALX4 (Homo sapiens, UniProt Q9H161 200-286, Q225E)
# SIX6 [18] = molecular target: T13, SIX6 (Homo sapiens, UniProt O95475 114-200, T165G)
# T13 sequence: T2 sequence with T52G, I54L
# HOXB9 [19] = molecular target: HOXB9 (Homo sapiens, UniProt P17482 171-250)
# SIX6 [20] = molecular target: T14, SIX6 (Homo sapiens, UniProt O95475 114-200, T139Q)
# T14 sequence: T2 sequence with T26Q, I54L
# HOXB4 [21] = molecular target: HOXB4 (Homo sapiens, UniProt P17483 148-234, V174I)
# SIX6 [22] = molecular target: T15, SIX6 (Homo sapiens, UniProt O95475 114-200, T165A)
# T15 sequence: T2 sequence with T52A, I54L
# PAX4 [23] = molecular target: T16, PAX4 (Homo sapiens, UniProt O43316 9-242, R200Q)
# T16 sequence: T5 sequence with K192Q
# PAX4 [24] = molecular target: T17, PAX4 (Homo sapiens, UniProt O43316 9-242, F177V)
# T17 sequence: T5 sequence with F169V, K192R
# SIX6 [25] = molecular target: T18, SIX6 (Homo sapiens, UniProt O95475 114-200, L167V)
# T18 sequence: T2 sequence with I54V
# PAX4 [26] = molecular target: T19, PAX4 (Homo sapiens, UniProt O43316 9-242, F177Y)
# T19 sequence: T5 sequence with F169Y, K192R
# PROP1 [27] = molecular target: PROP1 (Homo sapiens, UniProt O75360 56-141)
# SIX6 [28] = molecular target: T20, SIX6 (Homo sapiens, UniProt O95475 114-200)
# T20 sequence: T2 sequence with I54L
# PROP1 [29] = molecular target: PROP1 (Homo sapiens, UniProt O75360 56-141, R99H)
# SIX6 [30] = molecular target: T21, SIX6 (Homo sapiens, UniProt O95475 114-200, T165I)
# T21 sequence: T2 sequence with T52I, I54L
# HOXB9 [31] = molecular target: HOXB9 (Homo sapiens, UniProt P17482 171-250, R186Q)
# PROP1 [32] = molecular target: PROP1 (Homo sapiens, UniProt O75360 56-141, F88S)
# PAX4 [33] = molecular target: T22, PAX4 (Homo sapiens, UniProt O43316 9-242, R227W)
# T22 sequence: T5 sequence with K192R, R219W
# HOXA7 [34] = molecular target: HOXA7 (Homo sapiens, UniProt P31268 116-202, W177C)
# HOXA7 (Homo sapiens, UniProt P31268 116-202, W177C), sequence (P31268 116-202 W177C): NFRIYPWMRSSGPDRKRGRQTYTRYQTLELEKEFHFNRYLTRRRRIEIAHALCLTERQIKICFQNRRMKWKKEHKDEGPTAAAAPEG
# HOXB4 (Homo sapiens, UniProt P17483 148-234), sequence (P17483 148-234): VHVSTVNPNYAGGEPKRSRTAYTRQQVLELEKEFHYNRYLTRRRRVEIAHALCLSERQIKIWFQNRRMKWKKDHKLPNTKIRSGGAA
# ALX4 (Homo sapiens, UniProt Q9H161 200-286, Q225E), sequence (Q9H161 200-286 Q225E): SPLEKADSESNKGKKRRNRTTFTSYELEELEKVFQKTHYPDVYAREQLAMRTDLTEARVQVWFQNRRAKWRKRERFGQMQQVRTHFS
# HOXA7 (Homo sapiens, UniProt P31268 116-202), sequence (P31268 116-202): as the sequence (P31268 116-202 W177C) above, with C62W counted along it
# HOXB9 (Homo sapiens, UniProt P17482 171-250, T197M), sequence (P17482 171-250 T197M): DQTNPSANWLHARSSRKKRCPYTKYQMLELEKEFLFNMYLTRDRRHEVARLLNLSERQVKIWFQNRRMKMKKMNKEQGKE
# HOXB4 (Homo sapiens, UniProt P17483 148-234, V174I), sequence (P17483 148-234 V174I): as the sequence (P17483 148-234) above, with V27I counted along it
# PROP1 (Homo sapiens, UniProt O75360 56-141), sequence (O75360 56-141): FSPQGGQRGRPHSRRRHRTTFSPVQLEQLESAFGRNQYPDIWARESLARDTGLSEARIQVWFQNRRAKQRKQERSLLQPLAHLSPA
# HOXB9 (Homo sapiens, UniProt P17482 171-250), sequence (P17482 171-250): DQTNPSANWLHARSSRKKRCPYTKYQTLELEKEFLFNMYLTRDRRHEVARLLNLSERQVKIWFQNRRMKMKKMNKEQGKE
# ALX4 (Homo sapiens, UniProt Q9H161 200-286), sequence (Q9H161 200-286): as the sequence (Q9H161 200-286 Q225E) above, with E26Q counted along it
# HOXB9 (Homo sapiens, UniProt P17482 171-250, R186Q), sequence (P17482 171-250 R186Q): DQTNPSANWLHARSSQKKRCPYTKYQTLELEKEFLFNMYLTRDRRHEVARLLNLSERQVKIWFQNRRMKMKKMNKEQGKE
# PROP1 (Homo sapiens, UniProt O75360 56-141, R99H), sequence (O75360 56-141 R99H): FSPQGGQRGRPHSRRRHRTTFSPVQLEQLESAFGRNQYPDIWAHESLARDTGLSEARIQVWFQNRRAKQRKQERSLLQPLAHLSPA
# PROP1 (Homo sapiens, UniProt O75360 56-141, F88S), sequence (O75360 56-141 F88S): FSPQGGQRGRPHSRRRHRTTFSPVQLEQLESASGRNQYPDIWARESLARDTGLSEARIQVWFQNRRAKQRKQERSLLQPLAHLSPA
sequence,measurement,setting,value
CGTCCCGC,binding signal,HOXB4 [1],"7.48 upbm affinity estimate (log intensity, higher = more binding, comparable within an allelic series)"
same,binding signal,VENTX [2],"7.82 upbm affinity estimate (log intensity, higher = more binding, comparable within an allelic series)"
same,binding signal,HOXB9 [3],"8.41 upbm affinity estimate (log intensity, higher = more binding, comparable within an allelic series)"
same,binding signal,SIX6 [4],"8.81 upbm affinity estimate (log intensity, higher = more binding, comparable within an allelic series)"
same,binding signal,VENTX [5],"7.89 upbm affinity estimate (log intensity, higher = more binding, comparable within an allelic series)"
same,binding signal,SIX6 [6],"8.68 upbm affinity estimate (log intensity, higher = more binding, comparable within an allelic series)"
same,binding signal,HOXA7 [7],"8.5 upbm affinity estimate (log intensity, higher = more binding, comparable within an allelic series)"
same,binding signal,ALX4 [8],"8 upbm affinity estimate (log intensity, higher = more binding, comparable within an allelic series)"
same,binding signal,PAX4 [9],"9.13 upbm affinity estimate (log intensity, higher = more binding, comparable within an allelic series)"
same,binding signal,SIX6 [10],"8.86 upbm affinity estimate (log intensity, higher = more binding, comparable within an allelic series)"
same,binding signal,SIX6 [11],"8.88 upbm affinity estimate (log intensity, higher = more binding, comparable within an allelic series)"
same,binding signal,VENTX [12],"7.87 upbm affinity estimate (log intensity, higher = more binding, comparable within an allelic series)"
same,binding signal,PAX4 [13],"9.17 upbm affinity estimate (log intensity, higher = more binding, comparable within an allelic series)"
same,binding signal,SIX6 [14],"8.79 upbm affinity estimate (log intensity, higher = more binding, comparable within an allelic series)"
same,binding signal,SIX6 [15],"8.75 upbm affinity estimate (log intensity, higher = more binding, comparable within an allelic series)"
same,binding signal,SIX6 [16],"8.79 upbm affinity estimate (log intensity, higher = more binding, comparable within an allelic series)"
same,binding signal,ALX4 [17],"8.06 upbm affinity estimate (log intensity, higher = more binding, comparable within an allelic series)"
same,binding signal,SIX6 [18],"8.8 upbm affinity estimate (log intensity, higher = more binding, comparable within an allelic series)"
same,binding signal,HOXB9 [19],"8.35 upbm affinity estimate (log intensity, higher = more binding, comparable within an allelic series)"
same,binding signal,SIX6 [20],"8.84 upbm affinity estimate (log intensity, higher = more binding, comparable within an allelic series)"
same,binding signal,HOXB4 [21],"7.45 upbm affinity estimate (log intensity, higher = more binding, comparable within an allelic series)"
same,binding signal,SIX6 [22],"8.8 upbm affinity estimate (log intensity, higher = more binding, comparable within an allelic series)"
same,binding signal,PAX4 [23],"9.15 upbm affinity estimate (log intensity, higher = more binding, comparable within an allelic series)"
same,binding signal,PAX4 [24],"9.15 upbm affinity estimate (log intensity, higher = more binding, comparable within an allelic series)"
same,binding signal,SIX6 [25],"8.87 upbm affinity estimate (log intensity, higher = more binding, comparable within an allelic series)"
same,binding signal,PAX4 [26],"9.19 upbm affinity estimate (log intensity, higher = more binding, comparable within an allelic series)"
same,binding signal,PROP1 [27],"6.64 upbm affinity estimate (log intensity, higher = more binding, comparable within an allelic series)"
same,binding signal,SIX6 [28],"8.76 upbm affinity estimate (log intensity, higher = more binding, comparable within an allelic series)"
same,binding signal,PROP1 [29],"6.65 upbm affinity estimate (log intensity, higher = more binding, comparable within an allelic series)"
same,binding signal,SIX6 [30],"8.78 upbm affinity estimate (log intensity, higher = more binding, comparable within an allelic series)"
same,binding signal,HOXB9 [31],"8.38 upbm affinity estimate (log intensity, higher = more binding, comparable within an allelic series)"
same,binding signal,PROP1 [32],"6.67 upbm affinity estimate (log intensity, higher = more binding, comparable within an allelic series)"
same,binding signal,PAX4 [33],"9.22 upbm affinity estimate (log intensity, higher = more binding, comparable within an allelic series)"
same,binding signal,HOXA7 [34],"8.32 upbm affinity estimate (log intensity, higher = more binding, comparable within an allelic series)"
